# Results filed as inconclusive are left out. Active and inactive are the calls of the source. Calls follow the shape of the dose curve; as a rule, active = well fitted inhibition curve with a large enough effect; inconclusive = small, poorly fitted or top-dose-only effect; inactive = flat fitted curve, though single readings scatter.
# Test system: HEK293
# Assay: Cytotoxic Profiling of Annotated Libraries Using Quantitative High-Throughput Screening (AID 1296008); also: nearly all actives have a fitted effect of over 60% in size
# Conditions: Five cell lines viability, CellTiter-Glo ATP luminescence, 48-72 h; max response: active compounds read low
# Outline: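 Cytotoxicity was measured as CellTiter-Glo ATP luminescence, read after 10 min at room temperature. Compound treatment of the cells lasted 48 or 72 hr at 37 degrees Celsius in a qHTS format.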
# % is scaled to controls: 0 for no effect and ±100 for the full control effect; potency is read from the fitted curve at half-maximal effect.
SMILES,max response,Potency,outcome
CC(C)c1cc(C(=O)N2CC[C@H](NC(=O)C3CC3)C2)n[nH]1,-6.43% (inactive),–,–
COc1cc(O)c2c(c1)C1=CC(O)C(O)CC1(C)OC2=O (stereo not given),-5.55% (inactive),–,–
O=C(CC1C(=O)Nc2ccccc21)OC[C@H]1O[C@@H](OCCc2ccc(O)cc2)[C@H](O)[C@@H](O)[C@@H]1O (stereo not given in full),1.16% (inactive),–,–
C=C(C)C(=O)O[C@H]1CC2=CC(C/C(C)=C\[C@H]3OC(=O)C(=C)[C@H]13)OC2=O (stereo not given in full),–,4.53 µM (active),–
Nc1nc2c(c(N3CCNCC3)n1)CCC1=C2[C@@H]2CCCC[C@@H]2O1,–,18.4 µM (active),–
O=C(O)[C@H](Cc1ccc(Nc2nccc3ccncc23)cc1)NC1=C(Br)C(=O)C12CCCCC2,-11.7% (inactive),–,–
O=C(O)Cc1cn(C2OCC(O)C(O)C2O[C@@H]2O[C@H](CO)[C@@H](O)[C@H](O)[C@H]2O)c2ccccc12 (stereo not given in full),0.817% (inactive),–,–
CNC(=O)c1cc(Oc2ccc3nc(N[C@@H]4CCCC[C@H]4O)sc3c2)ccn1,–,16.4 µM (active),–
Cc1noc(-c2ccc(-c3ccc(CC(=O)O)cc3)cc2)c1NC(=O)O[C@H](C)c1ccccc1,-14% (inactive),–,–
COc1c(/C=C/C(C)(C)O)ccc2c1C(=O)OCc1cc(C)cc(O)c1O2,-114% (inactive),–,–
COC(=O)C1=CO[C@@H](O[C@@H]2O[C@H](CO)[C@@H](O)[C@H](O)[C@H]2O)[C@@H]2[C@@](C)(O)[C@@H](OC(=O)/C=C/c3ccc(O)cc3)C[C@]12O,3.54% (inactive),–,–
COc1ncc(Nc2ncc([C@@H](C)N3CCN(S(C)(=O)=O)CC3)cc2-c2nc(C)nc(N)n2)cc1F,–,0.259 µM (active),–
C[C@@H]1O[C@@H](O[C@H]2[C@H](OC(=O)[C@]34CCC(C)(C)C[C@H]3C3=CCC5[C@@]6(C)C[C@H](O)[C@H](O[C@@H]7O[C@H](CO)[C@@H](O)[C@H](O)[C@H]7O)[C@@](C)(CO)C6[C@H](O)C[C@@]5(C)[C@]3(C)CC4)OC[C@H](O)[C@@H]2O)[C@H](O)[C@H](O)[C@H]1O[C@@H]1OC[C@@H](O)[C@H](O[C@@H]2OC[C@](O)(CO)[C@H]2O)[C@H]1O (stereo not given in full),-1.81% (inactive),–,–
O=C(/C=C/c1cccc(S(=O)(=O)Nc2ccccc2)c1)NO,–,3.99 µM (active),–
COc1ccc([C@@]2(O)c3c(ccc(CC=C(C)C)c3O)NC(=O)[C@@H]2OC)cc1,–,–,inactive
O=C(Nc1ccc(Cl)cc1F)c1ccccc1O,–,16.4 µM (active),–
C[C@@H]1C(=O)O[C@H](C)[C@H]1CC(=O)[C@](C)(O)[C@H]1CC[C@@]2(O)C3=CC(=O)[C@@H]4C[C@@H](O)[C@@H](O)C[C@]4(C)C3CC[C@]12C (stereo not given in full),-19.4% (inactive),–,–
CCN(CC)CCN(Cc1ccc(-c2ccc(C(F)(F)F)cc2)cc1)C(=O)Cn1c(SCc2ccc(F)cc2)nc(=O)c2c1CCC2,–,3.66 µM (active),–
O=[N+]([O-])c1cccc2[nH]c(CNc3nc(N4CCOCC4)nc4c3ncn4-c3ccsc3)nc12,–,0.058 µM (active),–
CC(C)CCC(=O)CC1c2ccccc2C(=O)N1c1ccc2ccc(Cl)nc2n1 (stereo not given),–,16.4 µM (active),–
Cc1ccccc1-n1c([C@H](C)Nc2nc(N)nc3nc[nH]c23)nc2cccc(C)c2c1=O,–,16.4 µM (active),–
CC(=O)OC1C(O)CC2(C)C(CCC(C)C23Cc2c(O)cc(CO)c(C=O)c2O3)C1(C)C (stereo not given),-11.5% (inactive),–,–
C=C(C)C(=O)OC1CC2(C)OC(=CC2=O)C(=C)CC2OC(=O)C(COC)C12 (stereo not given),–,7.18 µM (active),–
CNC12CC3C[C@@](C)(C1)C[C@](C)(C3)C2,-16.8% (inactive),–,–
C[C@H]1[C@H](O)O[C@@H]2O[C@@]3(C)CC[C@H]4[C@H](C)CC[C@@H]1[C@@]24OO3,–,1.84 µM (active),–
Cc1cc(Nc2ccc(NC(=O)c3ccc(Nc4ccnc5ccccc45)cc3)cc2)nc(N)n1,–,3.26 µM (active),–
O=C(NCc1cccc(O)c1)Nc1nc(-c2ccncc2)cs1,-21.2% (inactive),–,–
Cc1cc(-c2cc(O)ccc2Cl)cc2nnc(Nc3ccc(OCCN4CCCC4)cc3)nc12,–,3.26 µM (active),–
CC1(CCOC2OC(CO)C(O)C(O)C2O)CCC23OC2(C1)C(O)CC1C(C)(C(=O)O)CCCC13C (stereo not given),-6.41% (inactive),–,–
C[C@@H]1O[C@@H](O[C@@H]2[C@@H](O)[C@@H](O[C@]3(CO)O[C@H](CO)[C@@H](O)[C@@H]3OC(=O)/C=C/c3ccc(O)cc3)O[C@H](CO)[C@H]2OC(=O)/C=C/c2ccc(O)cc2)[C@H](O)[C@H](O)[C@H]1O[C@@H]1O[C@@H](C)[C@H](O[C@@H]2OC[C@](O)(CO)[C@H]2O)[C@@H](O)[C@H]1O,–,–,inactive
